The subject of experiment [1] is U-2932. Nature of the experiment: growth inhibition by drug plus 177Lu-lilotomab satetraxetan (1 - RLU/untreated control) (fraction); higher = stronger inhibition. The conditions noted are these: 177Lu-lilotomab satetraxetan 1 ug/ml. Put shortly:
(§1)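 Compound doses on the pre-printed Selleck Cambridge Cancer Compound library plates were 10/100 nM for RIVA cells and 10/1,000 nM for U-2932 cells, seeded at 3,000 cells/well. Before seeding, cells were washed after 18 h with or without a radiolabelled anti-CD37 antibody conjugate (~600 MBq/mg; 0.5 µg/ml RIVA, 1 µg/ml U-2932). Growth inhibition was derived from RealTime-Glo luminescence relative to untreated no-drug control wells. Readings were taken daily starting on day 3, each after 1 h at 37°C, and each well's RLU was divided by the mean of 48 such wells per plate and subtracted from 1.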

The next experiment has as its system RIVA. The experiment is described as above. The conditions noted are these: 177Lu-lilotomab satetraxetan 0.5 ug/ml. Put shortly:
as §1

Experiment [2] has as its system U-2932. Nature of the experiment: growth inhibition by drug alone (1 - RLU/untreated control) (fraction); higher = stronger inhibition. The conditions noted are these: 177Lu-lilotomab satetraxetan 0 ug/ml. A digest of the protocol: as §1

Each structure is given as a SMILES string.

For the compound `CC1=C2C[C@H]3[C@@H](CC=C4C[C@@H](O)CC[C@@]43C)[C@@H]2CC[C@]12O[C@@H]1C[C@H](C)CN[C@H]1[C@H]2C` [Cyclopamine], the “growth inhibition by drug plus 177Lu-lilotomab satetraxetan” value in the experiment with U-2932 [1] (10 nM, time (day): 3) is 0.0717; with U-2932 [1] (10 nM, time (day): 4), 0.0954; with U-2932 [1] (10 nM, time (day): 5) it was 0.107; in the experiment with U-2932 [1] (10 nM, time (day): 6) it was 0.127; in the experiment with U-2932 [1] (1000 nM, time (day): 3), -0.0532; in the experiment on U-2932 [1] (1000 nM, time (day): 4) it was 0.0394. Besides, the “growth inhibition by drug plus 177Lu-lilotomab satetraxetan” value in the experiment with U-2932 [1] (1000 nM, time (day): 5) is 0.0391; in the experiment on U-2932 [1] (1000 nM, time (day): 6), 0.0669.
For `O=C(Oc1ccc([N+](=O)[O-])cc1)N1CCC(C(O)(c2ccc3c(c2)OCO3)c2ccc3c(c2)OCO3)CC1`, the “growth inhibition by drug plus 177Lu-lilotomab satetraxetan” value in the experiment on U-2932 [1] (10 nM, time (day): 3) is -0.0245; with U-2932 [1] (10 nM, time (day): 4), 0.00325; in the experiment with U-2932 [1] (10 nM, time (day): 5), 0.0178; in the experiment with U-2932 [1] (10 nM, time (day): 6), 0.11; in the experiment on U-2932 [1] (1000 nM, time (day): 3), -0.0484; in the experiment on U-2932 [1] (1000 nM, time (day): 4), 0.0258. Moreover, the “growth inhibition by drug plus 177Lu-lilotomab satetraxetan” value in the experiment on U-2932 [1] (1000 nM, time (day): 5) turned out to be 0.0163; with U-2932 [1] (1000 nM, time (day): 6), 0.077; in the experiment with RIVA (10 nM, time (day): 3) it was 0.375; in the experiment on RIVA (10 nM, time (day): 4), 0.498; in the experiment on RIVA (10 nM, time (day): 5), 0.518; in the experiment on RIVA (10 nM, time (day): 6) it was 0.517. In addition, the “growth inhibition by drug plus 177Lu-lilotomab satetraxetan” value with RIVA (100 nM, time (day): 3) was 0.429; with RIVA (100 nM, time (day): 4) it was 0.517; in the experiment with RIVA (100 nM, time (day): 5) it was 0.523; with RIVA (100 nM, time (day): 6), 0.501.
For `C[C@]12CCC(=O)C(O)=C1CC[C@@H]1[C@@H]2CC[C@]2(C)C(=O)CC[C@@H]12` [Formestane], the “growth inhibition by drug plus 177Lu-lilotomab satetraxetan” value in the experiment with U-2932 [1] (10 nM, time (day): 3) is -0.06; with U-2932 [1] (10 nM, time (day): 4), -0.00612; in the experiment on U-2932 [1] (10 nM, time (day): 5), 0.0406; in the experiment with U-2932 [1] (10 nM, time (day): 6) it was 0.141; in the experiment on U-2932 [1] (1000 nM, time (day): 3), -0.0681; with U-2932 [1] (1000 nM, time (day): 4), -0.018. Further, the “growth inhibition by drug plus 177Lu-lilotomab satetraxetan” value in the experiment on U-2932 [1] (1000 nM, time (day): 5) came to 0.0247; with U-2932 [1] (1000 nM, time (day): 6), 0.18.
For `CC(=O)Nc1ccc(OC[C@](C)(O)C(=O)Nc2ccc([N+](=O)[O-])c(C(F)(F)F)c2)cc1` [Andarine (GTX-007)], the “growth inhibition by drug plus 177Lu-lilotomab satetraxetan” value is 0.0713 in the experiment on U-2932 [1] (10 nM, time (day): 3); 0.12 in the experiment with U-2932 [1] (10 nM, time (day): 4); 0.151 in the experiment on U-2932 [1] (10 nM, time (day): 5); 0.162 with U-2932 [1] (10 nM, time (day): 6); -0.0087 in the experiment on U-2932 [1] (1000 nM, time (day): 3); 0.0374 in the experiment with U-2932 [1] (1000 nM, time (day): 4). Further, the “growth inhibition by drug plus 177Lu-lilotomab satetraxetan” value turned out to be 0.0839 in the experiment with U-2932 [1] (1000 nM, time (day): 5) and 0.127 with U-2932 [1] (1000 nM, time (day): 6).
In the case of `CC(C)[C@]12O[C@H]1[C@@H]1O[C@]13[C@]1(O[C@H]1C[C@H]1C4=C(CC[C@@]13C)C(=O)OC4)[C@@H]2O` [Triptolide], the “growth inhibition by drug plus 177Lu-lilotomab satetraxetan” value with U-2932 [1] (10 nM, time (day): 3) turned out to be 0.468; in the experiment on U-2932 [1] (10 nM, time (day): 4), 0.657; in the experiment with U-2932 [1] (10 nM, time (day): 5), 0.744; in the experiment on U-2932 [1] (10 nM, time (day): 6), 0.774; in the experiment on U-2932 [1] (1000 nM, time (day): 3) it was 0.965; with U-2932 [1] (1000 nM, time (day): 4) it was 0.976. The “growth inhibition by drug plus 177Lu-lilotomab satetraxetan” value turned out to be 0.981 in the experiment on U-2932 [1] (1000 nM, time (day): 5) and 0.986 in the experiment with U-2932 [1] (1000 nM, time (day): 6).
For `Cn1cc(C2=C(c3cn(C4CCN(Cc5ccccn5)CC4)c4ccccc34)C(=O)NC2=O)c2ccccc21`, the “growth inhibition by drug plus 177Lu-lilotomab satetraxetan” value in the experiment on U-2932 [1] (10 nM, time (day): 3) is -0.0756; in the experiment with U-2932 [1] (10 nM, time (day): 4), -0.00933; in the experiment on U-2932 [1] (10 nM, time (day): 5), 0.0275; with U-2932 [1] (10 nM, time (day): 6), 0.128; in the experiment with U-2932 [1] (1000 nM, time (day): 3) it was -0.0807; with U-2932 [1] (1000 nM, time (day): 4), -0.0188. The “growth inhibition by drug plus 177Lu-lilotomab satetraxetan” value was 0.0211 with U-2932 [1] (1000 nM, time (day): 5) and 0.21 in the experiment on U-2932 [1] (1000 nM, time (day): 6).
As to `Cc1ccccc1-n1c(Cn2cnc3c(N)ncnc32)nc2cccc(C)c2c1=O`, the “growth inhibition by drug alone” value in the experiment with U-2932 [2] (10 nM, time (day): 3) was found to be 0.0494; with U-2932 [2] (10 nM, time (day): 4) it was 0.000763; in the experiment on U-2932 [2] (10 nM, time (day): 5), 0.0122; in the experiment with U-2932 [2] (10 nM, time (day): 6) it was 0.0686; with U-2932 [2] (1000 nM, time (day): 3), 0.047; with U-2932 [2] (1000 nM, time (day): 4) it was 0.0488. The “growth inhibition by drug alone” value was 0.0186 with U-2932 [2] (1000 nM, time (day): 5) and 0.102 in the experiment with U-2932 [2] (1000 nM, time (day): 6). Further, the “growth inhibition by drug plus 177Lu-lilotomab satetraxetan” value with U-2932 [1] (10 nM, time (day): 3) was -0.00529; with U-2932 [1] (10 nM, time (day): 4), 0.0455; in the experiment with U-2932 [1] (10 nM, time (day): 5), 0.107; with U-2932 [1] (10 nM, time (day): 6), 0.209; in the experiment with U-2932 [1] (1000 nM, time (day): 3), 0.0591; in the experiment on U-2932 [1] (1000 nM, time (day): 4) it was 0.0697. Further, the “growth inhibition by drug plus 177Lu-lilotomab satetraxetan” value in the experiment on U-2932 [1] (1000 nM, time (day): 5) is 0.0914; in the experiment on U-2932 [1] (1000 nM, time (day): 6), 0.26.
Turning to `CC[C@@H](C(=O)[C@@H](C)[C@@H](O)[C@H](C)[C@@H]1O[C@@H]([C@@H](CC)C(=O)O)CC[C@@H]1C)[C@H]1O[C@]2(C=C[C@@H](O)[C@]3(CC[C@@](C)([C@H]4CC[C@](O)(CC)[C@H](C)O4)O3)O2)[C@H](C)C[C@@H]1C` [Salinomycin (Procoxacin)], the “growth inhibition by drug plus 177Lu-lilotomab satetraxetan” value in the experiment with U-2932 [1] (10 nM, time (day): 3) turned out to be 0.0566; in the experiment on U-2932 [1] (10 nM, time (day): 4), 0.111; in the experiment on U-2932 [1] (10 nM, time (day): 5) it was 0.126; in the experiment on U-2932 [1] (10 nM, time (day): 6), 0.245; in the experiment with U-2932 [1] (1000 nM, time (day): 3), 0.381; in the experiment on U-2932 [1] (1000 nM, time (day): 4), 0.516. Besides, the “growth inhibition by drug plus 177Lu-lilotomab satetraxetan” value stood at 0.607 in the experiment with U-2932 [1] (1000 nM, time (day): 5) and 0.75 in the experiment with U-2932 [1] (1000 nM, time (day): 6).

(Values after the supplement of paper PMC6897291.)
